# Reference: ChEMBL document CHEMBL3988442, “University of Dundee, Small-Polar-MMV Screening Library” (2021)
# About 1,200 (3.2%) of roughly 38,000 compounds showed an effect of 50% or more. The median lay at about -58%. This is one part of a sample in which strong results are shown more often than they occur.
# Tested on: Plasmodium falciparum
# Assay: Calibr Malaria Delayed Death Assay SOP
# Format: functional, organism-based
# Parameters: scale not given: in the data most compounds retested in dose-response had high values
# Conditions: concentration 4.99e-06 (unit not given; other assays of the set use mol/L)
row,Structure (SMILES),Percent Effect [%]
1,Cc1ccc(O)c(CNCC(C)c2nc3ccccc3o2)n1 (configuration not stated),62.12
2,Cc1cc(-c2cnn(CCNC(=O)CCn3cccn3)c2C2CC2)on1,-69.32
3,COc1ccc(Oc2cccc(C#N)n2)cc1CN1CCCC1,-26.21
4,O=C(NCc1cnn2cccnc12)c1cccc(CC2CCNCC2)c1,65.91
5,Cl.c1cc(CNCc2ccnc(N3CCOCC3)c2)c2c(c1)OCO2,-34.78
6,NS(=O)(=O)c1ccc(NCc2ccccc2F)cc1C(F)(F)F,-7.015
7,Cc1nn(C)c2nc(NCCCN3CCCC(C(N)=O)C3)sc12 (configuration not stated),-133.1
8,CN1CCn2c(-c3cnn(C)c3)cnc2C12CCN(CC1CC1)CC2.O=C(O)C(F)(F)F.O=C(O)C(F)(F)F.O=C(O)C(F)(F)F,-83.71
9,Cl.Cl.OC(CN1CCN(Cc2ccc(F)c(F)c2)CC1)C1CC1 (configuration not stated),-18
10,Cc1n[nH]c(C)c1CNc1nc(-c2ccco2)nc2c1CCNCC2,17
11,O=C(c1csnn1)N1CCCC(n2cncn2)C1 (configuration not stated),-97.91
12,CC(NC(=O)Cc1ccccc1F)(C(N)=O)c1cccc(Cl)c1 (configuration not stated),-10.09
13,Oc1cccc(CNC2CCN(CCc3ccncc3)CC2)c1,-23.71
14,CSCc1cc(F)ccc1CNCc1ncc[nH]1,-2.338
15,COc1ccc(-c2nnc(CNCCn3cc(C)cn3)o2)cc1,-61.63
16,Cc1[nH]ncc1C(=O)N1CCCC1c1noc(C2CC2)n1 (configuration not stated),-58.86
17,CN1CCCC(N(C)S(=O)(=O)c2cccc3ncccc23)C1 (configuration not stated),28.23
18,Cc1sc2nc(C(F)(F)F)nc(N3CCN(C)CC3)c2c1C,10.88
19,COc1cc(N2C[C@H]3CCC[C@@H](CN(C)C4CC4)[C@H]3C2)ncn1.O=C(O)C(F)(F)F,-80.87
20,O=C(NCc1cc[nH]n1)N1CCN(c2ncccn2)CC1,-98.04
21,COCC1CC2(CCN(Cc3ccoc3)CC2)CN1Cc1ccccn1 (configuration not stated),55.13
22,Cc1nccn1CCCC(=O)N1CCCN(c2cccnn2)CC1,-112.5
23,O=C(CCc1nc2ccccc2[nH]1)Nc1ccc2c(c1)OCC(=O)N2,-185.4

row,Structure (SMILES),Percent Effect [%]
1,CCS(=O)(=O)N1CCN(CCn2cccn2)c2nc(C)ccc2C1.O=C(O)C(F)(F)F,-65.79
2,Cc1ccc(CN2CC[C@@]3(O)CCN(S(=O)(=O)N(C)C)C[C@H]3C2)cc1C,52.24
3,CC(C)N1CCC2(CC1)CC(=O)N(Cc1cc(F)cc(F)c1)C2,31.53
4,OC(c1ccccn1)C1CCN(Cc2cc3n(n2)CCCNC3)CC1 (configuration not stated),-111.2
5,COc1cccc(-c2n[nH]cc2CNCC2CCS(=O)(=O)C2)c1 (configuration not stated),-56.98
6,COc1ccc(CNC(=O)C2=NN(c3ccc(C)cc3)C(=O)CN2)cc1,74.74
7,CCN1CCN(c2ccc(NC(C)c3nc(C(C)C)no3)c(C)c2)CC1 (configuration not stated),-29.45
8,CC(c1cccnc1)N1CCN(CCO)CC1 (configuration not stated),-98.51
9,NCC(=O)N1CCCCC1c1ccc(F)cc1 (configuration not stated),85.19
10,CN1CCC(N2CCC(C(=O)N(C)C)CC2)CC1.O=C(O)C(F)(F)F.O=C(O)C(F)(F)F,-35.37
11,CC(C)c1n[nH]c(C(=O)Nc2cc[nH]n2)c1Br,-216.8
12,CC(C)Oc1ccccc1-c1cc(CN)ccc1F,60.74
13,CN1CC[C@H](N(C)Cc2ccccc2)C[C@H](O)C1,2.065
14,O=C(Nc1ccccc1)N1C[C@H]2C[C@H](C(=O)N3CCOCC3)[C@@H](C1)O2,-95.7
15,NC(=O)CN1CCC(NCc2cc(C(F)(F)F)ccc2Cl)CC1,-47.52
16,CCc1cc(NCCc2cccnc2)n2nc(C)c(C)c2n1,-66.72
17,CC(C)c1nc(C2CCCN2Cc2ccon2)no1 (configuration not stated),-96.31
18,NC(=O)CN(Cc1ccc(Br)cc1)C(=O)c1cccnc1,-140.6
19,CN(C(=O)CSc1ccccn1)C1CCCN(CCc2ccccc2)C1 (configuration not stated),-11.51
20,COc1ccccc1C(=O)Nc1c(F)c(C(=O)N2CCCC2)nn1C,-139.8
21,CSCC(=O)N(Cc1ccccn1)Cc1ccccc1C,-232.7
22,CN(C)C[C@@H]1CN(Cc2ccccc2C#N)C[C@@H]1CO,-49.24
23,Cc1ccc(CNC(c2cccc(F)c2)c2nccn2C)o1.Cl (configuration not stated),35.29

row,Structure (SMILES),Percent Effect [%]
1,COCCN1CCC2(CC1)COc1ccccc1S(=O)(=O)N(C)C2,-7.731
2,c1ccc(CN2CCC(NCCSc3cnn[nH]3)CC2)cc1,-21.85
3,COc1ccccc1N1CCC(CNCc2cccc(C#N)c2)C1 (configuration not stated),0.8345
4,C1CCC(CO[C@@H]2CC[C@H]3[C@H]2OCCN3CC2CCOCC2)C1.O=C(O)C(F)(F)F,-55.18
5,CNC(=O)N1CCC(NC(=O)c2cnn(C)c2)CC1,-113.2
6,Cc1ccc2c(c1)C(NC(C)C)CC21CCNCC1.Cl (configuration not stated),-48.62
7,O=C1CCCCN1CCC(=O)N1CCCCC1c1ccc(F)cc1 (configuration not stated),-57.96
8,Cc1noc(-c2ccnc(N3CCC(CN4CCOCC4)CC3)c2)n1,-57.29
9,O=C(O)C(F)(F)F.O=C(c1ncccn1)N1C[C@H]2CCC[C@@]2(COc2ccccn2)C1,12.48
10,O=C1CCCN1CCC1CCN(C2CCC3(CCNCC3)CC2)CC1,-113.8
11,CCOCC1CN(C(=O)N2CCCC2)Cc2cnn(CC)c21 (configuration not stated),-92.45
12,O=C(c1cn[nH]c1)N1CCC2(CCCN(Cc3ccc(F)c(F)c3)C2)C1 (configuration not stated),-30.22
13,O=C(C[C@@H]1COC[C@H]2CN(Cc3cccnc3)C[C@@H]12)N1CCOCC1.O=C(O)C(F)(F)F.O=C(O)C(F)(F)F,-46.72
14,COc1ccccc1C(O)Cn1cc(C(=O)NCc2ccco2)nn1 (configuration not stated),-49.33
15,Cc1ncsc1CNC(=O)NCC1(c2ccc3c(c2)OCO3)CC1,-37.92
16,FC1(F)CCNCC12CCN(c1cccnc1)C2.O=C(O)C(F)(F)F.O=C(O)C(F)(F)F (configuration not stated),64.81
17,CS(=O)(=O)c1ccc(NC(=O)NC2(c3cccc(F)c3)CC2)cc1,-42.46
18,Cc1nn(C)c(C)c1C1COCCN1c1ncncc1Br (configuration not stated),-86.62
19,CN1CCN(C[C@@H]2OC[C@H]3CN(CCc4ccccc4)CC[C@H]32)CC1.O=C(O)C(F)(F)F.O=C(O)C(F)(F)F.O=C(O)C(F)(F)F,64.83
20,CC(C)C(=O)N1CCc2c(CN(C)Cc3ccco3)cncc2C1.Cl.Cl,-39.92
21,CCN1CCOC(CNCc2ccc(OC)c(F)c2)C1 (configuration not stated),-53.15
